Laboratory results from ChEMBL document CHEMBL4513149, “CO-ADD screening of MMV (CH) - MMV compounds” (2021).
Results with a measured potency or affinity are listed apart.

Assays:
Staphylococcus aureus = settings: Concentration 20 uM; ASSAY_TEST Inhibition of Bacterial Growth; detection method Absorption (OD600); MEDIA CAMHB; plate type 384well; NBS; CORNING #3640; time 18 hr
Escherichia coli = settings: Concentration 20 uM; ASSAY_TEST Inhibition of Bacterial Growth; detection method Absorption (OD600); MEDIA CAMHB; plate type 384well; NBS; CORNING #3640; time 18 hr

Row | Compound | Inhibition (Staphylococcus aureus) | Inhibition (Escherichia coli)
1 | CCN(CC)S(=O)(=O)c1ccc(Cl)c(C(=O)Nc2ccc3nc(C)sc3c2)c1 | 2.16% | 0.28%
2 | O=C(NCCc1c[nH]c2ccccc12)c1cc2ccccc2oc1=O | 13.99% | 9.41%
3 | Cn1ncc2c(N3CCOCC3)nc(NCCc3c[nH]c4ccccc34)nc21 [TDR79432] | 12.92% | -1.67%
4 | Cc1cc2nc(NC(=O)C(C)(C)C)nc(Cl)c2n1Cc1ccc(Cl)cc1 | 7.77% | 0.73%
5 | CC(=O)N(CCN(C(=O)c1ccc(F)cc1)c1ccccc1)c1ccccc1 | 12.64% | 5.32%
6 | CC1(C)Cc2c(c(N3CCOCC3)nc3snc(Br)c23)CO1 | 19.87% | 4.52%
7 | Cc1ccc2cc(C3NC(=O)c4ccccc4N3)c(Cl)nc2c1 (stereo not given) | 11.87% | 10.17%
8 | CC1COC2(CCN(c3nc(=O)c4cc(C(F)(F)F)cc([N+](=O)[O-])c4s3)CC2)O1 (stereo not given) | 16.17% | 4.14%
9 | Cl.O[C@@H](c1cc(C(F)(F)F)nc2c(C(F)(F)F)cccc12)[C@H]1CCCCN1 | 45.36% | 15.86%
10 | CN1CCN(S(=O)(=O)c2ccc(-c3ccc4c(Nc5ncc(Cl)cn5)ccnc4c3)cc2)CC1 | 23.03% | 2.97%
11 | Cc1cc(NCC(C)C)c2[nH]nc(-c3ccccc3)c2n1 | 14.44% | 8.23%
12 | CN1CCN(S(=O)(=O)c2ccc(-c3ccc4c(Nc5ccc6nn[nH]c6c5)ccnc4c3)cc2)CC1 | 10.46% | -0.24%
13 | O=C(NCc1ccoc1)N1CCN(Cc2ccc3c(c2)OCO3)CC1 | 17.61% | 3.25%
14 | COc1cccc(-c2cc3c(Nc4cccnc4)nccc3[nH]2)c1 | 13.42% | -3.86%
15 | Cc1nn2c(O)c3c(nc2c1-c1ccc(F)cc1)CCCC3 | 17.1% | 16.25%
16 | CCOc1ccc2cc(-c3nn(C(C)(C)C)c(N)c3C(N)=O)cnc2c1.Cl | 14.66% | 7.93%
17 | CNc1snc(C)c1C(=O)NCCOc1ccc(OC)cc1 | 18.31% | 5.8%
18 | COc1ccc(Cl)cc1NC(=O)CN(C)C(=O)c1cnn(-c2ccccc2)n1 | 8.96% | -2.51%
19 | O=C(C(Cc1c[nH]c2ccccc12)NS(=O)(=O)c1ccc(Cl)cc1)N1CCCCC1 (stereo not given) | 2.32% | 4.17%
20 | COc1ccc(-c2cnc3cnc(-c4cccc(OC(C)C)c4)cn23)cc1 | 6.79% | 4.77%
21 | O=C(NC1CCN(c2ccnc3ccccc23)C1)c1cccc(C(F)(F)F)c1 (stereo not given) | 10.7% | 9.38%
22 | O=C(C1CCCCC1)N1CC(=O)N2CCc3ccccc3C2C1 (stereo not given) [PRAZIQUANTEL] | 18.11% | 6.83%
23 | COc1cc(CN2CCC3(C=Cc4ccccc43)CC2)cc2c1OCO2 | -1.3% | -2.88%

Row | Compound | Inhibition (Staphylococcus aureus) | Inhibition (Escherichia coli)
24 | COc1cccc(CC(=O)N2CCC(n3c(C)nc4ccc(F)cc43)CC2)c1 | 21.64% | 9.91%
25 | CNC(=O)C1Cc2ccccc2N1C(=O)Cc1ccc(F)cc1 (stereo not given) | 16.81% | 5.31%
26 | O=C(NC1CC1)c1ccc(N2CCC(Cc3ccccc3)CC2)nc1 | 20.17% | 11.23%
27 | O=C(c1ccc(F)cc1)N(CCNc1ccccc1)c1ccccc1 | 14.62% | 8.4%
28 | Cc1cc(O)nc(-n2nc(C)cc2C)n1 | 9.17% | 6.91%
29 | CCCCS(=O)(=O)Nc1ccc2cnn(C)c2c1 | 17.72% | 10.93%
30 | Nc1ncc(-c2ccc(C(F)(F)F)nc2)cc1-c1ccc(C(F)(F)F)nc1 | 3.63% | 7.53%
31 | CN1CCN(c2nccc3[nH]c(-c4cccc(F)c4)cc23)CC1 | 12.79% | 3.68%
32 | Cc1cc(C)cc(COc2ccc3c(C)c(CCC(=O)O)c(=O)oc3c2C)c1 | 19.34% | 4.13%
33 | Cc1cccc(Cn2ccc(NC(=O)c3ccc4c(c3)OCO4)n2)c1 | 18.14% | 6.79%
34 | CC(C)C(Oc1cccc2ccccc12)C(=O)O (stereo not given) | 10.48% | -2.25%
35 | CNC(=O)C1Cc2c([nH]c3cc(Cl)ccc23)C2(CCN(CCc3ccccc3)CC2)N1 (stereo not given) | 24.47% | 9.53%
36 | Cl.NCCCC(N)(C(=O)O)C(F)F.O (stereo not given) [EFLORNITHINE HYDROCHLORIDE] | 10.2% | -2.06%
37 | O=C(NC1CC1)c1ccc(N2CCOc3ccc(Cl)cc32)s1 | 18.01% | 8.85%
38 | Cc1cnc(N2CCN[C@@H](Cc3ccccc3)C2)nc1Oc1ccc(-n2ccnc2)cc1.Cl | 11.48% | -1.63%
39 | CN(C)c1cc(NC(=O)Nc2ccccc2)c2ccccc2n1 | 12.79% | 6.08%
40 | c1ccc(-c2cc(N3CCCCC3)c3ccccc3n2)nc1 | 9.48% | 7.94%
41 | COc1ccc(C(=N)N)cc1-c1cn(-c2ccc(C(=N)N)cc2)nn1.Cl.Cl | 4.09% | 2.37%
42 | CC1(COc2ccc(N3CCC(Oc4ccc(OC(F)(F)F)cc4)CC3)cc2)Cn2cc([N+](=O)[O-])nc2O1 (stereo not given) | 13.25% | 11.79%
43 | CCOC(=O)c1cc(-c2csc(Nc3c(C)cc(C)cc3C)n2)on1 | 5.55% | 5.47%
44 | COc1cc(C(F)(F)F)nc2ccc(C)c(N)c12 | 15.64% | 5.11%
45 | OCCc1ccc(Nc2nccc(-c3nnc4ccccn34)n2)cc1 | 21.71% | 6.52%
